Measured values published in PubChem BioAssay (Tox21).
“And” between values parts separate entries of the source, which are not always exact repeats. Equal entries are not always repeated. Inconclusive results are not listed. The source holds several records for some structures; these can differ, active in one and inactive in another. The source made the active and inactive calls. Unless noted, calls come from the whole dose curve.

Columns and labels:
[1] = G protein-coupled receptor (GPCR) small molecule agonists, calcium flux assay: HEK293 wild type cell line counter screen (AID 1920065)
Summary of the method: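 Kinetic fluorescence at Ex/Em 480/540, recorded every second over 3 min, served as the read-out after compound addition. Each compound was tested at 15 concentrations in triplicate on cells pre-loaded with calcium dye for 1 h.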

[2] = p53 small molecule agonists, cell-based qHTS assay: qHTS cell viability counter screen (AID 1963581); note: nearly all actives have a fitted effect of over 45% in size; note: potency is the fitted concentration of half-maximal effect
Summary of the method: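 HCT-116 p53RE-bla cells, 4,000/well, plated 5 h before compound pin transfer; 16 h at 37 C; bla substrate 2 h RT; then CellTiter-Glo, 30 min RT, luminescence.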

[3] = target: Beta-2 adrenergic receptor (Homo sapiens) (UniProt P07550); test: Adrenergic beta2 receptor (ADRB2) small molecule antagonists, cell-based qHTS assay (AID 1963592); note: nearly all actives have a fitted effect of over 50% in size; note: potency is the fitted concentration of half-maximal effect; for activity change, negative = inhibition: series mostly up to about 92 µM
Summary of the method: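 Cells (CHO, stable ADRB2 overexpression) incubated 18-20hr at 37C; compounds added from DMSO; agonist mix (1nM isoproterenol, 100uM IBMX, 25uM Ro-20-1724) added; 0.5hr RT; d2-cAMP and anti-cAMP-cryptate added; 1hr RT; 665/615 nm read.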

[4] = target: Beta-2 adrenergic receptor (Homo sapiens) (UniProt P07550); test: Adrenergic beta2 receptor (ADRB2) small molecule agonists, cell-based qHTS assay (AID 1963593);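 note: CHO cells stably overexpressing human ADRB2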
Summary of the method: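 CHO cells stably over-expressing ADRB2 were plated overnight at 37C, then dosed with compounds plus a stimulation mix containing 100uM IBMX and 25uM Ro-20-1724 for 0.5hr at room temperature. cAMP was measured by HTRF competition, 1hr.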

[5] = target: D(2) dopamine receptor (Homo sapiens) (UniProt P14416); test: Dopamine D2 receptor (DRD2) small molecule agonists, cell-based qHTS assay (AID 1963594); note: nearly all actives have a fitted effect of over 35% in size; note: potency is the fitted concentration of half-maximal effect
Summary of the method: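 HEK293 cells stably expressing human DRD2, pre-treated with PDE inhibitor Ro20-1724 (0.1 mM final) and compound 10 min at room temperature, then stimulated with NKH477 (200nM […]) for 30 min. cAMP read by HTRF (665/620 nm).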

[6] = target: D(2) dopamine receptor (Homo sapiens) (UniProt P14416); test: Dopamine D2 receptor (DRD2) small molecule antagonists, cell-based qHTS assay (AID 1963595; active = well fitted inhibition curve with a large enough effect in the signal ratio in the repeat runs, with a control signal flat; the % refers to the signal ratio; note: potency is the fitted concentration of half-maximal effect)
Summary of the method: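 Stable D2 receptor HEK293 line, 24 h after seeding. Compound preincubated 10 min, then quinpirole (12 nM) with forskolin analogue NKH477 (200 nM), 30 min, room temperature. Detection by time-resolved FRET of cAMP.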

[7] = target: 5-hydroxytryptamine receptor 2A (Homo sapiens) (UniProt P28223); test: 5-hydroxytryptamine receptor 2A (HTR2A) small molecule agonists, cell-based qHTS assay (AID 1963587); note: nearly all actives have a fitted effect of over 30% in size; note: potency is the fitted concentration of half-maximal effect
Summary of the method: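 CHO cells stably expressing human HTR2A, plated 18 h, loaded with calcium dye 1 h at 37 C. Agonist mode: compounds added and intracellular calcium fluorescence recorded kinetically for 2 min at 1 sec intervals.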

[8] = target: Muscarinic acetylcholine receptor M1 (Homo sapiens) (UniProt P11229); test: Cholinergic receptor muscarinic 1 (CHRM1) small molecule antagonists, cell-based qHTS assay (AID 1963588); note: nearly all actives have a fitted effect of over 40% in size; note: potency is the fitted concentration of half-maximal effect
Summary of the method: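 CHRM1-CHO calcium-flux assay, antagonist mode. Cells were seeded 18 h, dye-loaded 1 h at 37 C and given compound for 5 min at RT, then acetylcholine was added at 50nM. FDSS fluorescence was read 3 min; 15 concentrations, three runs.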

[9] = target: Muscarinic acetylcholine receptor M1 (Homo sapiens) (UniProt P11229); test: Cholinergic receptor muscarinic 1 (CHRM1) small molecule agonists, cell-based qHTS assay (AID 1963589); note: nearly all actives have a fitted effect of over 35% in size
Summary of the method: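 Human M1 in stable CHO line; 18 h plating, 1 h dye load 37 C; cpd added (agonist mode); Ca2+ fluorescence kinetic read, 1 s intervals; 15 conc, 3 runs.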

[10] = target: Gonadotropin-releasing hormone receptor (Homo sapiens) (UniProt P30968); test: Human gonadotropin-releasing hormone receptor (GnRHR) small molecule agonists, calcium flux assay in GnRHR-HEK293 cells (AID 1920063); note: nearly all actives have a fitted effect of over 35% in size
Summary of the method: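 GnRHR-HEK293, 1500 cells/well, 18 h 37 C/5% CO2; Ca dye 1 h 37 C; cpd pinned (DMSO), agonist mode; kinetic FL 480/540, 3 min, 1 s reads; 15 conc, n=3.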

[11] = p53 small molecule agonists, cell-based qHTS assay with rat liver microsomes (AID 1963578)
Summary of the method: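 Cells carrying a p53 response element–beta-lactamase reporter were plated and rested 5 h, then dosed with compound in DMSO plus rat liver microsomes and NADPH, each at 0.5 mg/mL final. After 16 h at 37 C, LiveBLAzer substrate was added for 2 h.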

[12] = p53 small molecule agonists, cell-based qHTS assay with human liver microsomes: qHTS cell viability counter screen (AID 1963579); note: nearly all actives have a fitted effect of over 45% in size; note: potency is the fitted concentration of half-maximal effect
Summary of the method: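 Cytotoxicity counter screen: p53RE-bla, 4,000 cells/well; 5 h settle, 37 C/5% CO2; cpd + HLM 0.5 mg/mL + NADPH 0.5 mg/mL (final); 16 h, 37 C; CellTiter-Glo, 30 min RT, luminescence.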

[13] = p53 small molecule agonists, cell-based qHTS assay with rat liver microsomes: qHTS cell viability counter screen (AID 1963580); note: nearly all actives have a fitted effect of over 45% in size; note: potency is the fitted concentration of half-maximal effect
Summary of the method: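 p53RE-bla HCT-116 cells were exposed 16 h at 37 C to compounds with rat liver microsomes (0.5 mg/mL) and NADPH (0.5 mg/mL). Viability was measured in the same wells as ATP content by CellTiter-Glo luminescence.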

[14] = p53 small molecule agonists, cell-based qHTS assay (AID 1963582; active = well fitted activation curve with a large enough effect in the signal ratio in the repeat runs, not every such curve was filed as active; the % refers to the signal ratio; note: potency is the fitted concentration of half-maximal effect)
Summary of the method: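 Reporter line: p53RE-bla. Pre-incubation 5 h, 37 C, 5% CO2; compound (DMSO, pin tool) 16 h, 37 C; B/G FRET substrate 2 h RT; fluorescence intensity read.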

[15] = target: 5-hydroxytryptamine receptor 2A (Homo sapiens) (UniProt P28223); test: 5-hydroxytryptamine receptor 2A (HTR2A) small molecule antagonists, cell-based qHTS assay (AID 1963586); note: nearly all actives have a fitted effect of over 45% in size; note: potency is the fitted concentration of half-maximal effect
Summary of the method: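 Antagonist-mode intracellular calcium assay: DOI (4 nM) added after 5 min compound pre-incubation at room temperature to dye-loaded HTR2A-CHO cells. Fluorescence followed for 3 min, sampled every second.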

[16] = cAMP Responsive Elements (CRE) small molecule agonists, cell-based qHTS assay (AID 1963590)
Summary of the method: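 HEK 293T CRE-bla, 2,000 cells/well, 18 h preincubation 37 C/5% CO2; cpds (DMSO) pinned, 3 h; LiveBLAzer B/G FRET substrate, 2 h RT.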

[17] = cAMP Responsive Elements (CRE) small molecule antagonists, cell-based qHTS assay (AID 1963591; active = well fitted inhibition curve with a large enough effect in the signal ratio in the repeat runs, not every such curve was filed as active; the % refers to the signal ratio; note: potency is the fitted concentration of half-maximal effect)
Summary of the method: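 Beta-lactamase reporter read by FRET substrate (LiveBLAzer B/G) after 2 h at room temperature. CRE-bla HEK293T cells had received compound plus 0.25 uM (final) NKH477 for 3 h at 37 °C.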

[18] = target: KiSS-1 receptor (Homo sapiens) (UniProt Q969F8); test: Human kisspeptin (KISS1R) small molecule agonists, calcium flux assay in KISS1R-HEK293 cells (AID 1920064; active = well fitted activation curve with a large enough effect in the repeat runs)
Summary of the method: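 Stable human KISS1R HEK293 line; 18 h plating, 37 C/5% CO2; calcium dye 1 h 37 C; compound pin transfer; kinetic fluorescence Ex/Em 480/540, 3 min.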

[19] = p53 small molecule agonists, cell-based qHTS assay with human liver microsomes (AID 1963577)
Summary of the method: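 Fluorescence of the beta-lactamase reporter in p53RE-bla cells, detected with LiveBLAzer substrate (2 h, room temperature, dark), served as the read-out after 16 h compound exposure at 37 C with human liver microsomes and NADPH, each 0.5 mg/mL final.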
% is set by controls: 0 for no effect and ±100 for the full control effect.

Sequence of KiSS-1 receptor (Homo sapiens) (Q969F8 whole entry, looked up): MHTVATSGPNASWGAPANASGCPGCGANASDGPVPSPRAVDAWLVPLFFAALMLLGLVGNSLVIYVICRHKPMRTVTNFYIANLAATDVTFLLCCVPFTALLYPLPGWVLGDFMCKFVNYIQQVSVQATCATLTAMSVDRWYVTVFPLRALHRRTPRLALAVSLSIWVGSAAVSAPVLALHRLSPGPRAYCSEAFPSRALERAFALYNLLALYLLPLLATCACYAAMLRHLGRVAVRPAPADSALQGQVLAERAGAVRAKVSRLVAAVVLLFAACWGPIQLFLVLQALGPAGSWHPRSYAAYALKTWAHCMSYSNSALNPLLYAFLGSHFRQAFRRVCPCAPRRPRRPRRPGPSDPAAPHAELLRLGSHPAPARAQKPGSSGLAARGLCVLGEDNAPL
Sequence of Muscarinic acetylcholine receptor M1 (Homo sapiens) (P11229 whole entry, looked up): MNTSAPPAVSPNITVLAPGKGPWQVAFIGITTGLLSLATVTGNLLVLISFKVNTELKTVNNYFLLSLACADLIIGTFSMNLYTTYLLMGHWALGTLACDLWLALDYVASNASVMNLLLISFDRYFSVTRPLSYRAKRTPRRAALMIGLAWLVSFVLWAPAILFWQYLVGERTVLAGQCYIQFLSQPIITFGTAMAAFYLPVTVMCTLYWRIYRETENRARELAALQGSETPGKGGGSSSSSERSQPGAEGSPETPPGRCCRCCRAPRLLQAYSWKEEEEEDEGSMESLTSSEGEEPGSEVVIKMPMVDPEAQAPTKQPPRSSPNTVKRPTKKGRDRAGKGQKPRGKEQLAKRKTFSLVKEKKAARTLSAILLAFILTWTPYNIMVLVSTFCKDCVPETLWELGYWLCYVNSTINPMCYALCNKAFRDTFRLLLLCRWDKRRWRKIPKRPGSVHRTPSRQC
Sequence of Beta-2 adrenergic receptor (Homo sapiens) (P07550 whole entry, looked up): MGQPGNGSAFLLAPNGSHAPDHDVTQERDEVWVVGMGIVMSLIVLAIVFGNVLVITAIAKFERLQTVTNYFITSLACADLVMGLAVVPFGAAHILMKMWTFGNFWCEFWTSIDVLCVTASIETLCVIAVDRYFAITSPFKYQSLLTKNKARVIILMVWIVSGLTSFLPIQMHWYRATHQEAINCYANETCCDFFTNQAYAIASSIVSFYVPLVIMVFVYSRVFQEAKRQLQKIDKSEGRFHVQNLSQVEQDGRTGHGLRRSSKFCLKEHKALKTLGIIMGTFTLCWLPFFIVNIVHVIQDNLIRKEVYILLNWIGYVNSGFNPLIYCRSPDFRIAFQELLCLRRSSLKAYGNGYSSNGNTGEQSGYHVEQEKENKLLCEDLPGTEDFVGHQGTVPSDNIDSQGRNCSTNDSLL
Sequence of 5-hydroxytryptamine receptor 2A (Homo sapiens) (P28223 whole entry, looked up): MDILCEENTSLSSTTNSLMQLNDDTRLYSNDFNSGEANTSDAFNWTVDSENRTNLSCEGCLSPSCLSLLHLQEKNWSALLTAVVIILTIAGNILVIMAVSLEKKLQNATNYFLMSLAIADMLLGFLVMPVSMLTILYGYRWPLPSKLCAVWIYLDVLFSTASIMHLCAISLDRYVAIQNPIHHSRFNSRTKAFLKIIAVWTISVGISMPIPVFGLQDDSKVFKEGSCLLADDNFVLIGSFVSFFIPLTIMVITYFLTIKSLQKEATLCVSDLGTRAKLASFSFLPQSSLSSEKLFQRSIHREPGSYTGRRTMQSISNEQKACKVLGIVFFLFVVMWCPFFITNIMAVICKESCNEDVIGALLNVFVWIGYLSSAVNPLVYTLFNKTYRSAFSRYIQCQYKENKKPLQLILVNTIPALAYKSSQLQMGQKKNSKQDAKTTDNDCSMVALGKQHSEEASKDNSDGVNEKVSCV
Sequence of Gonadotropin-releasing hormone receptor (Homo sapiens) (P30968 whole entry, looked up): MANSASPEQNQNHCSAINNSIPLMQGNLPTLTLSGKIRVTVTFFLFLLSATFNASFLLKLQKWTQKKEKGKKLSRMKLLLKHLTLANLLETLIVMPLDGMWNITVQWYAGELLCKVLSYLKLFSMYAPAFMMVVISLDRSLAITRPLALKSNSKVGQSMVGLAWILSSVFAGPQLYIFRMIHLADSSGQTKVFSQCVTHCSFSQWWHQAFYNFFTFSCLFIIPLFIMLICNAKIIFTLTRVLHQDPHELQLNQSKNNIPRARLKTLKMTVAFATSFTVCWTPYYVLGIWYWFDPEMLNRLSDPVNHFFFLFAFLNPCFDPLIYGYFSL
Sequence of D(2) dopamine receptor (Homo sapiens) (P14416 whole entry, looked up): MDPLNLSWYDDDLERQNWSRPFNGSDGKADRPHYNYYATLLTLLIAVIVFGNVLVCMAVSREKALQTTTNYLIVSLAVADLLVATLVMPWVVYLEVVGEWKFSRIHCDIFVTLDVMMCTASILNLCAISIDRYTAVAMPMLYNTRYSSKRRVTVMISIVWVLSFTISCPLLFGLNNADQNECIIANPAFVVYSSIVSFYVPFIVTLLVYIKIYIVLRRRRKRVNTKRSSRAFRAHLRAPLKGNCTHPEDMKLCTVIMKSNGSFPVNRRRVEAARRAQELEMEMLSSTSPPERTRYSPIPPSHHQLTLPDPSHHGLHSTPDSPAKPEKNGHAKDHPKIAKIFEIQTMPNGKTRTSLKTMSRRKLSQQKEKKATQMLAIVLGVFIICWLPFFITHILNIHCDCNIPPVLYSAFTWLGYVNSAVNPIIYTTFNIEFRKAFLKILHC

O=C1CN(/N=C/c2ccc([N+](=O)[O-])o2)C(=O)N1
inactive: Potency [1] | Potency [2] | Potency [3] | Potency [4] | Potency [6]
inactive and 68.6 µM (active): Potency [5]

CC(=O)N(C)C
inactive: Potency [7] | Potency [8] | Potency [9] | Potency [3] | Potency [5] | Potency [6]

NC(=O)c1ccccc1C(N)=O
inactive: Potency [10] | Potency [11] | Potency [12] | Potency [13] | Potency [15] | Potency [8] | Potency [9] | Potency [16] | Potency [17] | Potency [3] | Potency [5] | Potency [6]
active: Potency [14] 45.9 µM

COc1ccc(CCN(C)CCCC(C#N)(c2ccc(OC)c(OC)c2)C(C)C)cc1OC (stereo unspecified)
inactive: Potency [18] | Potency [1] | Potency [12] | Potency [13] | Potency [2] | Potency [3] | Potency [6]

CCC(CN)=C(c1ccccc1)c1ccccc1
inactive: Potency [1] | Potency [19] | Potency [11] | Potency [12] | Potency [13] | Potency [14] | Potency [15] | Potency [9] | Potency [3] | Potency [5] | Potency [6]
active: Potency [7] 23.9 µM

Cc1cc(NS(=O)(=O)c2ccc(N)cc2)no1
inactive: Potency [10] | Potency [1] | Potency [16] | Potency [17] | Potency [3] | Potency [5] | Potency [6]

COc1ccc2ccccc2c1
active: Potency [15] 33.4 µM
inactive: Potency [7] | Potency [8] | Potency [9] | Potency [3] | Potency [4] | Potency [5]

CC(=O)Nc1ccc(O)cc1
inactive: Potency [10] | Potency [1] | Potency [16] | Potency [3] | Potency [5] | Potency [6]

COC(=O)[C@H]1[C@H]2C[C@@H]3c4[nH]c5cc(OC)ccc5c4CCN3C[C@H]2C[C@@H](OC(=O)/C=C/c2ccc(O)c(OC)c2)[C@@H]1OC
inactive: Potency [18] | Potency [1] | Potency [11] | Potency [12] | Potency [13] | Potency [2] | Potency [15] | Potency [8] | Potency [9] | Potency [5]
active: Potency [7] 19 µM

CCCN(C1CCN(C(=O)C2CCNCC2)CC1)[C@@H]1CCc2ccc(OC)cc2C1
active: Potency [15] 37.5 µM | Potency [7] 17.4 µM
inactive: Potency [18] | Potency [1] | Potency [19] | Potency [11] | Potency [12] | Potency [13] | Potency [2] | Potency [14] | Potency [8] | Potency [9] | Potency [3] | Potency [5] | Potency [6]

CC(C)COC(=O)C(C)C
inactive: Potency [18] | Potency [1] | Potency [13] | Potency [2] | Potency [15] | Potency [7] | Potency [8] | Potency [9] | Potency [16] | Potency [17] | Potency [3] | Potency [4] | Potency [5] | Potency [6]

CS(=O)(=O)c1ccc([C@@H](CC2CCCC2)C(=O)Nc2cnccn2)cc1Cl
inactive: Potency [15] | Potency [7] | Potency [8] | Potency [9] | Potency [3] | Potency [4] | Potency [5] | Potency [6]

COC(=O)C1=C(C)NC(C)=C(C(=O)OCCCN2CCC(c3ccccc3)(c3ccccc3)CC2)C1c1cccc([N+](=O)[O-])c1 (stereo unspecified)
inactive: Potency [18] | Potency [1] | Potency [19] | Potency [11] | Potency [12] | Potency [13] | Potency [2] | Potency [15] | Potency [7] | Potency [8] | Potency [9] | Potency [3] | Potency [6]

CC[C@H](C)COC(=O)/C=C/c1ccc(N=Cc2ccc(OC)cc2)cc1
inactive: Potency [10] | Potency [1] | Potency [19] | Potency [11] | Potency [2] | Potency [15] | Potency [8] | Potency [9] | Potency [17] | Potency [4]

CCCCC(CC)CN=C(N)NC(N)=NCCCCCCN=C(N)NC(N)=NCC(CC)CCCC (stereo unspecified)
inactive: Potency [18] | Potency [1] | Potency [19] | Potency [11] | Potency [9]
active: Potency [12] 22.3 µM | Potency [13] 17.8 µM | Potency [2] 19.9 µM | Potency [15] 18.3 µM | Potency [8] 0.918 µM | Potency [17] 29.8 µM | Potency [3] 29.8 µM | Potency [6] 13.3 µM

NCCCC(O)(P(=O)(O)O)P(=O)(O)O
inactive: Potency [18] | Potency [1] | Potency [2] | Potency [14] | Potency [17] | Potency [3] | Potency [4] | Potency [5] | Potency [6]

CN1[C@@H]2CC(OC(=O)[C@H](CO)c3ccccc3)C[C@H]1[C@@H]1O[C@@H]12 (stereo partly specified)
inactive: Potency [10] | Potency [1] | Potency [2] | Potency [14] | Potency [15] | Potency [7] | Potency [8] | Potency [16] | Potency [17] | Potency [3] | Potency [4] | Potency [6]

N[C@@H](Cc1ccc(O)cc1)C(=O)O
inactive: activation [18] 0.301% [at 6.97 µM] | activation [1] 1.73% [at 5.23 µM] | activity change, negative = cytotoxicity [2] 14.2% [at 5.99 µM] | activity, negative = inhibition [15] 17.7% [at 5.62 µM] | activation [7] 0.614% [at 7.02 µM] | activity, negative = inhibition [8] -1.5% [at 5.58 µM] | activation [9] 0.14% [at 6.97 µM] | activation [16] -0.513% [at 8.39 µM] | activity change, negative = inhibition [17] 0.559% [at 8.39 µM] | activity change, negative = inhibition [3] -0.134% [at 8.39 µM] | activation [4] 15.9% [at 8.39 µM] | activity change, negative = inhibition [6] 0.318% [at 8.38 µM]

CC[C@@H]([C@H](C)O)n1ncn(-c2ccc(N3CCN(c4ccc(OC[C@@H]5CO[C@@](Cn6cncn6)(c6ccc(F)cc6F)C5)cc4)CC3)cc2)c1=O
inactive: Potency [10] | Potency [1] | Potency [19] | Potency [12] | Potency [13] | Potency [2] | Potency [15] | Potency [7] | Potency [8] | Potency [9] | Potency [3] | Potency [4] | Potency [5] | Potency [6]

O=C1Cc2ccccc2C1
inactive: Potency [15] | Potency [7] | Potency [8] | Potency [3] | Potency [5] | Potency [6]
